Measurements as given in PubChem BioAssay AID1159580 (chemical genetic matrix, 2015).
In all, about 5,500 compounds went through this assay and about 2,000 (36%) were called active. Inconclusive results (about 18%) are left out. The list shows a part of the results. Unmarked numbers belong to inactive results. No stated cut-off is given here; in the data, active means normalized growth mostly below about 0.91 (no sharp cut-off); inconclusive means no clear call, values can overlap the other calls; inactive means mostly above about 0.92.

Assay: chemical genetic growth profiling, strain panel (AID 1159580);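 further: tested at 20 µM; growth read once vehicle control cultures reached saturation at 30 °C; 1 = growth at the plate median or of vehicle wells; lower values mean less growth of the strain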
Settings: S. cerevisiae deletion strains, growth OD
[1] = locus YAL013W, strain DEP1, hits give low values
[2] = locus YBR229C, strain ROT2, hits give low values
[3] = locus YDL101C, strain DUN1, hits give low values
[4] = locus YDR150W, strain NUM1, hits give low values
[5] = locus YEL061C, strain CIN8, hits give low values
[6] = locus YGR078C, strain PAC10, hits give low values
[7] = locus YHR030C, strain SLT2, hits give low values
[8] = locus YHR087W, strain rtc3, hits give low values
[9] = locus YJL187C, strain SWE1, hits give low values
[10] = locus YJR043C, strain POL32, hits give low values
[11] = locus YJR075W, strain HOC1, hits give low values
[12] = locus YKL190W, strain CNB1, hits give low values
[13] = locus YLR039C, strain RIC1, hits give low values
[14] = locus YLR058C, strain SHM2 (second series), hits give low values
[15] = locus YLR085C, strain ARP6, hits give low values
[16] = locus YLR262C, strain YPT6, hits give low values
[17] = locus YML094W, strain GIM5, hits give low values
[18] = locus YMR219W, strain ESC1, hits give low values
[19] = locus YMR263W, strain SAP30, hits give low values
[20] = locus YMR307W, strain GAS1, hits give low values
[21] = locus YNL153C, strain GIM3, hits give low values
[22] = locus YNL298W, strain CLA4 (second series), hits give low values
[23] = locus YNL322C, strain KRE1, hits give low values
[24] = locus YNR030W, strain Alg12, hits give low values
[25] = locus YOL006C, strain TOP1, hits give low values
[26] = locus YPL055C, strain LGE1, hits give low values
[27] = locus YPL241C, strain CIN2, hits give low values
[28] = locus YPR135W, strain CTF4, hits give low values
[29] = locus YCL061C, strain MRC1, hits give low values
[30] = locus YDL134C, strain PPH21, hits give low values

With Cc1ccc(Cl)cc1NC(=S)N(CCC#N)/N=C\c1ccc2c(c1)OCO2 the normalized growth [1] was 0.997, the normalized growth [2] was 1 and the normalized growth [3] was 1. It also gave a normalized growth [4] of 1.02, a normalized growth [5] of 1 and a normalized growth [6] of 0.991. It also gave a normalized growth [7] of 0.953, a normalized growth [8] of 0.995 and a normalized growth [9] of 0.995. For the same compound, the normalized growth [10] was 1, the normalized growth [11] was 1.02 and the normalized growth [12] was 0.98. It also gave a normalized growth [13] of 0.936, a normalized growth [14] of 1.01 and a normalized growth [15] of 0.925. The normalized growth [16] was 0.973, the normalized growth [17] was 0.975 and the normalized growth [18] was 1. It also gave a normalized growth [19] of 1.03, a normalized growth [20] of 0.853 and a normalized growth [21] of 1.02. The normalized growth [22] was 0.981, the normalized growth [23] was 0.989 and the normalized growth [24] was 0.974. For the same compound, the normalized growth [25] was 0.998, the normalized growth [26] was 1.04 and the normalized growth [27] was 0.985. The normalized growth [28] was 1.1.
Compound CCOC(=O)/C(C#N)=C/Nc1ccc2c(c1)OCO2 has a normalized growth [1] of 0.992, a normalized growth [2] of 0.985 and a normalized growth [29] of 1.01. For the same compound, the normalized growth [3] was 1.07, the normalized growth [30] was 0.963 and the normalized growth [4] was 1. For the same compound, the normalized growth [5] was 0.989, the normalized growth [6] was 0.98 and the normalized growth [7] was 0.4 (active). For the same compound, the normalized growth [8] was 0.986, the normalized growth [9] was 0.982 and the normalized growth [10] was 0.989. The normalized growth [11] was 0.889 (active), the normalized growth [13] was 0.795 and the normalized growth [14] was 0.971. The normalized growth [15] was 0.772 (active), the normalized growth [16] was 0.816 (active) and the normalized growth [17] was 1.03. It also gave a normalized growth [18] of 0.981, a normalized growth [19] of 0.96 and a normalized growth [20] of 0.884. For the same compound, the normalized growth [21] was 1.02, the normalized growth [22] was 0.905 and the normalized growth [23] was 0.97. The normalized growth [24] was 0.946, the normalized growth [25] was 0.804 and the normalized growth [26] was 0.976. For the same compound, the normalized growth [27] was 0.966 and the normalized growth [28] was 0.786.
With Cc1ccc(S(=O)(=O)N2CCC(N)=N2)cc1 the normalized growth [1] was 1.03, the normalized growth [2] was 0.954 and the normalized growth [29] was 1.03. For the same compound, the normalized growth [3] was 1.05, the normalized growth [30] was 0.984 and the normalized growth [4] was 1.02. It also gave a normalized growth [5] of 0.997, a normalized growth [6] of 1.02 and a normalized growth [7] of 1.1. It also gave a normalized growth [8] of 1.01, a normalized growth [9] of 0.999 and a normalized growth [10] of 1.05. It also gave a normalized growth [11] of 1.02, a normalized growth [12] of 1 and a normalized growth [13] of 1. It also gave a normalized growth [14] of 0.992, a normalized growth [15] of 1.02 and a normalized growth [16] of 0.99. The normalized growth [17] was 1, the normalized growth [18] was 0.995 and the normalized growth [19] was 1.02. The normalized growth [20] was 0.997, the normalized growth (locus YNL128W, strain TEP1, hits give low values) was 1.01 and the normalized growth [21] was 1.02. It also gave a normalized growth [22] of 1.04, a normalized growth [23] of 1 and a normalized growth [24] of 0.992. It also gave a normalized growth [26] of 1, a normalized growth [27] of 1 and a normalized growth [28] of 1.08.
CC(C)(C)NCC(O)COc1cccc2c1CCCC2=O (configuration not stated) showed a normalized growth (locus YAL021C, strain ccr4, hits give low values) of 0.97, a normalized growth (locus YAL026C, strain drs2, hits give low values) of 0.976 and a normalized growth (locus YAL030W, strain snc1, hits give low values) of 0.985. For the same compound, the normalized growth (locus YBL061C, strain skt5, hits give low values) was 0.981, the normalized growth (locus YBR009C, strain hhf1, hits give low values) was 1 and the normalized growth (locus YBR023C, strain chs3, hits give low values) was 0.983. It also gave a normalized growth (locus YBR171W, strain sec66, hits give low values) of 0.934, a normalized growth (locus YBR231C, strain swc5, hits give low values) of 0.98 and a normalized growth (locus YBR279W, strain paf1, hits give low values) of 0.979. The normalized growth (locus YCL011C, strain gbp2, hits give low values) was 0.992, the normalized growth (locus YCL016C, strain dcc1, hits give low values) was 1.02 and the normalized growth [29] was 0.957. For the same compound, the normalized growth (locus YCL069W, strain vba3, hits give low values) was 0.952, the normalized growth (locus YCR088W, strain abp1, hits give low values) was 0.981 and the normalized growth (locus YDL005C, strain med2, hits give low values) was 0.987. It also gave a normalized growth (locus YDL040C, strain nat1, hits give low values) of 0.978, a normalized growth (locus YDR001C, strain nth1, hits give low values) of 0.976 and a normalized growth (locus YDR069C, strain doa4, hits give low values) of 0.987. For the same compound, the normalized growth (locus YDR137W, strain rgp1, hits give low values) was 0.983, the normalized growth (locus YDR159W, strain sac3, hits give low values) was 0.967 and the normalized growth (locus YDR195W, strain ref2) was 0.966. It also gave a normalized growth (locus YDR297W, strain sur2, hits give low values) of 0.981, a normalized growth (locus YDR334W, strain swr1, hits give low values) of 0.937 and a normalized growth (locus YDR335W, strain msn5, hits give low values) of 0.989. It also gave a normalized growth (locus YDR392W, strain spt3, hits give low values) of 0.992, a normalized growth (locus YEL003W, strain gim4, hits give low values) of 0.994 and a normalized growth (locus YEL037C, strain rad23, hits give low values) of 0.973. The normalized growth (locus YEL061C, strain CIN8 (second series), hits give low values) was 0.961, the normalized growth (locus YER015W, strain faa2, hits give low values) was 0.981 and the normalized growth (locus YER016W, strain bim1, hits give low values) was 1.01. The normalized growth (locus YER111C, strain swi4, hits give low values) was 0.982, the normalized growth (locus YER155C, strain BEM2 (second series), hits give low values) was 0.986 and the normalized growth (locus YFR010W, strain ubp6, hits give low values) was 0.95. For the same compound, the normalized growth (locus YGL167C, strain pmr1, hits give low values) was 0.984, the normalized growth (locus YGL173C, strain kem1, hits give low values) was 0.977 and the normalized growth (locus YGL227W, strain vid30, hits give low values) was 0.964. For the same compound, the normalized growth (locus YGL240W, strain doc1, hits give low values) was 0.984, the normalized growth (locus YGL253W, strain hxk2, hits give low values) was 0.99 and the normalized growth (locus YHR013C, strain ard1, hits give low values) was 0.988. For the same compound, the normalized growth (locus YHR027C, strain rpn1, hits give low values) was 0.996, the normalized growth [7] was 0.954 and the normalized growth (locus YHR079C, strain IRE1, hits give low values) was 0.954. The normalized growth (locus YHR142W, strain chs7, hits give low values) was 0.986, the normalized growth (locus YJL092W, strain hpr5, hits give low values) was 0.99 and the normalized growth (locus YJL095W, strain BCK1 (second series), hits give low values) was 0.988. It also gave a normalized growth (locus YJL095W, strain BCK1, hits give low values) of 0.98, a normalized growth (locus YJL115W, strain asf1, hits give low values) of 0.959 and a normalized growth (locus YJL129C, strain trk1, hits give low values) of 0.97. It also gave a normalized growth (locus YJL154C, strain vps35, hits give low values) of 0.981, a normalized growth (locus YJL164C, strain tpk1, hits give low values) of 1 and a normalized growth (locus YJL166W, strain qcr8, hits give low values) of 0.976. The normalized growth [9] was 0.989, the normalized growth (locus YJR066W, strain TOR1, hits give low values) was 0.943 and the normalized growth (locus YKL160W, strain elf1, hits give low values) was 1.01. The normalized growth (locus YKR026C, strain gcn3, hits give low values) was 0.983, the normalized growth (locus YKR091W, strain srl3, hits give low values) was 0.986 and the normalized growth (locus YLL001W, strain dnm1, hits give low values) was 0.985. The normalized growth (locus YLL026W, hits give low values) was 0.993, the normalized growth (locus YLL041C, strain sdh2, hits give low values) was 1.01 and the normalized growth (locus YLR027C, strain aat2, hits give low values) was 1.01. It also gave a normalized growth (locus YLR113W, strain HOG1, hits give low values) of 1.01, a normalized growth (locus YLR221C, strain rsa3, hits give low values) of 0.999 and a normalized growth (locus YLR258W, strain gsy2, hits give low values) of 0.969. For the same compound, the normalized growth (locus YLR262C, strain YPT6 (second series), hits give low values) was 0.971, the normalized growth (locus YLR320W, strain mms22, hits give low values) was 0.965 and the normalized growth (locus YLR342W, strain FKS1, hits give low values) was 0.992. For the same compound, the normalized growth (locus YLR357W, strain rsc2, hits give low values) was 0.991, the normalized growth (locus YLR370C, strain arc18, hits give low values) was 0.984 and the normalized growth (locus YLR384C, strain iki3, hits give low values) was 0.973. It also gave a normalized growth (locus YML120C, strain ndi1, hits give low values) of 1.01, a normalized growth (locus YMR058W, strain fet3, hits give low values) of 0.982 and a normalized growth (locus YMR125W, strain sto1, hits give low values) of 0.958. It also gave a normalized growth (locus YMR129W, hits give low values) of 0.992, a normalized growth (locus YMR205C, strain PFK2, hits give low values) of 0.989 and a normalized growth (locus YMR231W, strain pep5, hits give low values) of 0.983. For the same compound, the normalized growth (locus YNL071W, strain lat1, hits give low values) was 0.958, the normalized growth (locus YNL183C, strain NPR1, hits give low values) was 0.952 and the normalized growth (locus YNL209W, strain ssb2, hits give low values) was 0.984. The normalized growth (locus YNL248C, strain rpa49, hits give low values) was 0.98, the normalized growth (locus YNL322C, strain KRE1 (second series), hits give low values) was 1.01 and the normalized growth (locus YNR049C, strain mso1, hits give low values) was 0.993. For the same compound, the normalized growth (locus YOR001W, strain rrp6, hits give low values) was 0.944, the normalized growth (locus YOR070C, strain gyp1, hits give low values) was 0.992 and the normalized growth (locus YOR080W, strain dia2, hits give low values) was 1. For the same compound, the normalized growth (locus YOR083W, strain WHI5, hits give low values) was 1.02, the normalized growth (locus YOR106W, strain vam3, hits give low values) was 0.977 and the normalized growth (locus YOR231W, strain MKK1, hits give low values) was 0.977. The normalized growth (locus YOR265W, strain rbl2, hits give low values) was 0.979, the normalized growth (locus YOR270C, strain vph1, hits give low values) was 0.95 and the normalized growth (locus YOR290C, strain snf2, hits give low values) was 1.03. It also gave a normalized growth (locus YPL051W, strain arl3, hits give low values) of 1.01, a normalized growth (locus YPL078C, strain atp4, hits give low values) of 1 and a normalized growth (locus YPL106C, strain sse1, hits give low values) of 0.975. It also gave a normalized growth (locus YPL240C, strain hsp82, hits give low values) of 0.996 and a normalized growth (locus YPL256C, strain CLN2, hits give low values) of 0.969.
